Most compounds without a hit are left out; they make up all but 8% or so of the library.
KB-V1 MDR tox: kills drug-selected multidrug resistant KB-V1 cells. Potency, µM (titrated, usually from 46.1 µM), hits mostly cytotoxic. AID 1347076. KB-V1 MDR cells viability, CellTiter-Glo, 72 h. 400,000 compounds, 3.4% hits; also: nearly all actives have a fitted effect of over 60% in size
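KB-V1, DMEM (no phenol red) + 10% FBS; cpd pin-transferred, titration series; 72 h, 37 degrees C; CellTiter-Glo, luminescence. Data normalized, curve-fit.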
KB-3-1 tox: kills parental KB-3-1 adenocarcinoma cells; 400,000 compounds, 1.4% hits; KB-3-1 viability, CellTiter-Glo ATP luminescence, 72 h; Potency, µM (top dose mostly 46.1 µM), most hits filed as cytotoxic; also: nearly all actives have a fitted effect of over 60% in size
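Viability of parental KB-3-1 cells, measured by CellTiter-Glo luminescence, followed a 72 h incubation at 37 °C with pinned compounds in phenol-red-free DMEM containing 10% FBS.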
SW480 rerep: induces DNA re-replication in SW480 colon adenocarcinoma cells; 340,000 compounds, 1.8% hits; Potency, µM (highest dose often 46.1 µM), hits mostly activators; AID 624297; SW480 DNA re-replication, Hoechst DNA content imaging, 48 h; also: nearly all actives have a fitted effect of over 55% in size
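Image-based read-out: total Hoechst fluorescence of nuclei (405 nm excitation, 500-530 nm emission), with hits raising the fraction of high-intensity nuclei. SW480 colon cells incubated 48 hr with compounds at 37 C.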
MCF10A rerep: inducers of DNA re-replication in MCF 10A breast cells. Potency, µM (titrated, usually from 46.1 µM), usual class: activators. AID 624296. 350,000 compounds, 2.9% hits. MCF 10A DNA re-replication, Hoechst nuclear intensity, 48 h; also: nearly all actives have a fitted effect of over 50% in size
HT1080 IDH1KD tx: HT-1080 IDH1 knockdown cell toxicity (counter line) | HT-1080 IDH1 knockdown viability, ATP luminescence, 48 h | 360,000 compounds, 2% hits | Potency, µM (highest dose often 46.1 µM), hits mostly cytotoxic
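In this qHTS, HT-1080 cells depleted of IDH1 are exposed for 48 h at 37 °C to compound titrations. Toxicity is scored from CellTiter-Glo luminescence, with DMSO as full viability and medium alone as none.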
HT1080-NT tox: kills 2HG-producing HT-1080-NT fibrosarcoma cells; HT-1080-NT fibrosarcoma viability, CellTiter-Glo ATP luminescence, 48 h; Potency, µM (series often up to 46.1 µM), actives largely listed as cytotoxic; 360,000 compounds, 1.6% hits; AID 686970;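 also: NT is the 2HG producing partner of a matched IDH1 knockdown line; nearly all actives have a fitted effect of over 55% in size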
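Fibrosarcoma NT cells, 750 per well in 5% FBS RPMI, were exposed to compound for 48 hours. Viability: CellTiter-Glo luminescence.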
A number is an active result; . = inactive; ? = inconclusive; / = no result shown; [ ] = remark or other dose. Calls follow the shape of the dose curve; as a rule, active = well fitted curve in the direction sought with a large enough effect; inconclusive = small, poorly fitted or top-dose-only effect, or another doubt; inactive = no such curve, though single readings can be large; an effect the other way counts as inactive or inconclusive.

SMILES	KB-V1 MDR tox	KB-3-1 tox	SW480 rerep	MCF10A rerep	HT1080 IDH1KD tx	HT1080-NT tox
Cn1c(-c2ccccc2)n[nH]c1=S	.	.	.	.	.	?
COc1cc(NS(=O)(=O)c2ccc3[nH]c4c(c3c2)CCCCCC4)cc(OC)c1	?	.	/	/	/	/
COc1ccccc1CNS(=O)(=O)c1ccc2c(c1)CC(C)N2C(=O)C1CCC1 (stereo not drawn)	?	?	.	.	?	.
COc1cc2c(cc1OC)C(COc1ccccc1OC)N(C(C)=O)CC2 (stereo not drawn)	.	.	.	.	.	.
O=C(Cn1nnc2ccccc21)NCc1ccccc1	.	.	.	.	.	.
CCN1CCN(C(=O)Cn2ncc3c([nH]c4ccc(C)cc43)c2=O)CC1	.	.	.	.	.	.
CO/N=C/C(=N\Nc1ccc(OC)cc1)C(=O)c1ccc(F)cc1	.	.	.	?	?	.
N/C(=N\OC(=O)c1ccco1)c1cccc(Br)c1	.	.	.	.	.	.
CC(C)c1ccc(NC(=S)NN(c2ccccc2)c2ccccc2)cc1	20.6µM	.	?	?	.	.
CCCOc1ccccc1N/C(=N\S(=O)(=O)c1ccc(C)cc1)Nc1nc(C)cc(C)n1	?	.	.	.	.	.
O=C(NCCCN1CCOCC1)c1ccc(N2CCOCC2)c([N+](=O)[O-])c1	/	/	.	.	.	.
Cn1nc(C(=O)Nc2cccc(C(F)(F)F)c2)c2ccccc2c1=O	8.2µM	.	.	.	.	.
CCOC(=O)N1CCN(C(=O)c2ccc3c(c2)NC(=O)/C(=C\c2cccc(C)c2)S3)CC1	?	?	.	18µM	.	.
COc1ccc(-c2cc(C(F)(F)F)n3nc(C(=O)N4CCCCC4)cc3n2)cc1OC	10µM	?	?	.	.	.
Cc1cccc(N(C)C(=O)c2cc3cc4ccc(C)cc4nc3o2)c1	11.6µM	?	?	10µM	13µM	?
O=C(CSc1nc2ccccc2[nH]1)N1c2ccccc2Sc2ccccc21	11.6µM	.	.	.	.	.
CCOC(=O)N1CCN(C(=O)COC(=O)c2ccc(N(C)C)cc2)CC1	20.6µM	.	.	.	.	.
Cc1cccc(C)c1NC(=O)Cn1cnc2c(=O)n(C)c(=O)n(C)c21	.	.	.	.	.	.
Cc1ccc(NC(NC(=O)c2cccs2)C(Cl)(Cl)Cl)cc1 (stereo not drawn)	.	.	.[9.22 µM]	.	.	.
CCc1nc(SCc2ccccc2)n[nH]1	.	.	.	?	.	.
CC1(C(=O)NCc2ccccc2)Cc2c(-c3ccc(C(N)=O)cc3)ccnc2O1 (stereo not drawn)	.	8.2µM	/	/	1.5µM	?
O=C(Nc1cccc(NC(=O)c2ccc(-c3ccc(Br)cc3)o2)c1)c1ccccc1	.	.	?	?	.	.
COc1cc2c(cc1Cl)/C(=C\CCN(C)C)c1ccccc1S2	16.4µM	?	?	?	?	?
Cn1c(=O)c2c(nc(Br)n2Cc2ccc3ccccc3c2)n(C)c1=O	2.6µM	7.3µM	.	?	.	?
Cc1ccc(C(=O)Nc2nc3c(s2)CCCC3)o1	12µM	?	.	.	.	.
CN(C)CCCNC(=S)Nc1ccc(Oc2ccccc2)cc1	.	.	.	.	.	.
CCOc1ccc(C(=O)NC2CCN(C(=S)NCc3ccco3)CC2)cc1	.	.	?	.	.	.
CN(Cc1nc2ccccc2[nH]1)C(=O)C1CCC(=O)N(CCc2cccc(F)c2)C1 (stereo not drawn)	.	.	.	.	.	.
Cc1ccc2cc(C(c3nnnn3C3CCCC3)N(Cc3ccco3)Cc3cccs3)c(=O)[nH]c2c1 (stereo not drawn)	.	.	.	.	.	.

Screens: PubChem BioAssay, National Center for Advancing Translational Sciences (NCATS)
